# The supplement of paper PMC10849652
# The full data set covers some 8,800 targets. This sample favours those with a hit. About 0.5% of all pairs of compound and target were hits. A number with no mark means an inactive call.
# What was measured:
# Experiment in all cases: log2 fold change, soluble protein after heating vs DMSO (PISA); higher = thermal stabilisation; K562 lysate, 10 uM; active = over 0.2 and 3.5 SD of the protein, either way, in both replicates (recomputed)
# vemurafenib = compound: CCCS(=O)(=O)Nc1ccc(F)c(C(=O)c2c[nH]c3ncc(-c4ccc(Cl)cc4)cc23)c1F [vemurafenib]
# Summary of the method: (§1)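 K562 pellets were dounce-homogenised in PBS pH 7.4 with 1 mM MgCl2, and the crude extract at 1 mg/mL protein was treated with 10 μM compound for 30 min. Aliquots were heated for 3 min across 48°C-58°C, pooled, and brought to 0.5% NP-40 at 4°C; soluble protein was the supernatant after 21,000xg for 90 min. Soluble protein was quantified by TMTpro 16plex LC-MS/MS with channel sums equalised, and reported as log2 fold change in thermal stability against DMSO controls, with values from duplicates.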
# [1] = compound: CCCS(=O)(=O)Nc1ccc(F)c(C(=O)c2c[nH]c3ncc(Cl)cc23)c1F
# Summary of the method: as §1
# barasertib = compound: CCN(CCCOc1ccc2c(Nc3cc(CC(=O)Nc4cccc(F)c4)[nH]n3)ncnc2c1)CCOP(=O)(O)O [barasertib]
# Summary of the method: as §1
# [2] = compound: CC[C@@H]1C(=O)N(C)c2cnc(Nc3ccc(C(=O)NC4CCN(C)CC4)cc3OC)nc2N1C1CCCC1
# Summary of the method: as §1
# volasertib = compound: CC[C@@H]1C(=O)N(C)c2cnc(Nc3ccc(C(=O)N[C@H]4CC[C@H](N5CCN(CC6CC6)CC5)CC4)cc3OC)nc2N1C(C)C [volasertib]
# Summary of the method: as §1
# [3] = compound: CCn1c(C(=O)N(C2CC2)C2CC2)cc2c3c(ncn3C)c(Nc3cc(C)n(C)n3)nc21
# Summary of the method: as §1
# [4] = compound: CCn1cc(-c2ccnc3[nH]c(-c4cccc(CN(C)C)c4)cc23)c(-c2ccc(NC(=O)N(C)C)cc2)n1
# Summary of the method: as §1
# [5] = compound: CN1CCC(CNc2ccc3ncc(-c4cccc(OC(F)(F)F)c4)n3n2)CC1
# Summary of the method: as §1
# saracatinib = compound: CN1CCN(CCOc2cc(OC3CCOCC3)c3c(Nc4c(Cl)ccc5c4OCO5)ncnc3c2)CC1 [saracatinib]
# Summary of the method: as §1
# sotrastaurin = compound: CN1CCN(c2nc(C3=C(c4c[nH]c5ccccc45)C(=O)NC3=O)c3ccccc3n2)CC1 [sotrastaurin]
# Summary of the method: as §1
# Sequence of UniProt O15198 (O15198 whole entry, looked up): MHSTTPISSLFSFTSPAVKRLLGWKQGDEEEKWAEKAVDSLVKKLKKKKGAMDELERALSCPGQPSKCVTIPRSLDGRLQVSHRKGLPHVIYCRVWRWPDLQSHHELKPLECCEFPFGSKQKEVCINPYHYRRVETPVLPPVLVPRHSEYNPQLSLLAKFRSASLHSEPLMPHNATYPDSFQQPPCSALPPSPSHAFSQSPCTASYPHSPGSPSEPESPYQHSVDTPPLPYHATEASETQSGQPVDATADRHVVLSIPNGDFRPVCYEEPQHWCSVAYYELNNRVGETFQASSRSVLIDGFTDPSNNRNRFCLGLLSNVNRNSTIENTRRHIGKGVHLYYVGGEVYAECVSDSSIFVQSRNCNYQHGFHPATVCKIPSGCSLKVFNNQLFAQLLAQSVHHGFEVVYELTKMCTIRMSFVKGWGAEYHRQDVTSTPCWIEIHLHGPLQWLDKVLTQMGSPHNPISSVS
# Sequence of UniProt Q9Y3B4 (Q9Y3B4 whole entry, looked up): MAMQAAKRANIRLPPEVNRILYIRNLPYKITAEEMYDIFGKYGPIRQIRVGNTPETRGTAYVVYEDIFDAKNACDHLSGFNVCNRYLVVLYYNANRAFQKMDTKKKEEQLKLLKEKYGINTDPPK
# Sequence of UniProt Q9H4L7 (Q9H4L7 whole entry, looked up): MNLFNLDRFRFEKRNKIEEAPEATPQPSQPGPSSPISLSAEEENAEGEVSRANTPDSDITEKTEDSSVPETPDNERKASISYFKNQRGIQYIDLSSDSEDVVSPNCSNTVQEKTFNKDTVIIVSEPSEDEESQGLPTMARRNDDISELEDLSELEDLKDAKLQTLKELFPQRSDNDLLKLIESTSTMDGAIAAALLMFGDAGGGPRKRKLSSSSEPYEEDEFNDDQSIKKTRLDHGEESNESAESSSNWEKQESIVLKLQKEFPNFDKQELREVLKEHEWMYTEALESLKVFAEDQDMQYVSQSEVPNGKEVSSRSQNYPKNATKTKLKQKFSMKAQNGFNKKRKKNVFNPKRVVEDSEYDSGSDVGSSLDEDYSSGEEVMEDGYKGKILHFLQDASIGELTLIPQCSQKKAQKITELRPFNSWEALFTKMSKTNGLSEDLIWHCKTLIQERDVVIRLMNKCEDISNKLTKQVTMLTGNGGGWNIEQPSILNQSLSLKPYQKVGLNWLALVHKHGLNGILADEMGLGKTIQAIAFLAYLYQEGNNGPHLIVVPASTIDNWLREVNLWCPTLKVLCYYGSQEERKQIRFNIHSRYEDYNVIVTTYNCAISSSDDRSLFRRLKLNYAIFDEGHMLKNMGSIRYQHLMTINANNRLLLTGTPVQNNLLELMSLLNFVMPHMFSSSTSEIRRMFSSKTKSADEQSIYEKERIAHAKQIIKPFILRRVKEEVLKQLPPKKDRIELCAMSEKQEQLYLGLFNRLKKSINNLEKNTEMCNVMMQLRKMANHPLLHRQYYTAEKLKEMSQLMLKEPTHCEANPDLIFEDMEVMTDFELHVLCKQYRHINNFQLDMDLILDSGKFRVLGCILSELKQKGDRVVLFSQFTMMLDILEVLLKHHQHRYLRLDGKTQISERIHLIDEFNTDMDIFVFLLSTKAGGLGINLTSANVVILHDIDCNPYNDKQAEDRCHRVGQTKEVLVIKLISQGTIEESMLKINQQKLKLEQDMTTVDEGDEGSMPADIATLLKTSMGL
# Sequence of UniProt Q96DI7 (Q96DI7 whole entry, looked up): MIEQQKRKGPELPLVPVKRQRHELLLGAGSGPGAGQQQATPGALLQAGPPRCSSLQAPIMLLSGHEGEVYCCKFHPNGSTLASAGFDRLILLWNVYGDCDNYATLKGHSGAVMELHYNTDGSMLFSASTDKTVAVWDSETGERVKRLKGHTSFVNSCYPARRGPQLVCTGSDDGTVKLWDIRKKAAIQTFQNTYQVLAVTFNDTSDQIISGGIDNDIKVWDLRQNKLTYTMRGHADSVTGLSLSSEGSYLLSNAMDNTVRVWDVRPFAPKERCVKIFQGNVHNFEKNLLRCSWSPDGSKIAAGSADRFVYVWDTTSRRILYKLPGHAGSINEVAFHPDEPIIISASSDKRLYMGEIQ
# Sequence of UniProt Q15022 (Q15022 whole entry, looked up): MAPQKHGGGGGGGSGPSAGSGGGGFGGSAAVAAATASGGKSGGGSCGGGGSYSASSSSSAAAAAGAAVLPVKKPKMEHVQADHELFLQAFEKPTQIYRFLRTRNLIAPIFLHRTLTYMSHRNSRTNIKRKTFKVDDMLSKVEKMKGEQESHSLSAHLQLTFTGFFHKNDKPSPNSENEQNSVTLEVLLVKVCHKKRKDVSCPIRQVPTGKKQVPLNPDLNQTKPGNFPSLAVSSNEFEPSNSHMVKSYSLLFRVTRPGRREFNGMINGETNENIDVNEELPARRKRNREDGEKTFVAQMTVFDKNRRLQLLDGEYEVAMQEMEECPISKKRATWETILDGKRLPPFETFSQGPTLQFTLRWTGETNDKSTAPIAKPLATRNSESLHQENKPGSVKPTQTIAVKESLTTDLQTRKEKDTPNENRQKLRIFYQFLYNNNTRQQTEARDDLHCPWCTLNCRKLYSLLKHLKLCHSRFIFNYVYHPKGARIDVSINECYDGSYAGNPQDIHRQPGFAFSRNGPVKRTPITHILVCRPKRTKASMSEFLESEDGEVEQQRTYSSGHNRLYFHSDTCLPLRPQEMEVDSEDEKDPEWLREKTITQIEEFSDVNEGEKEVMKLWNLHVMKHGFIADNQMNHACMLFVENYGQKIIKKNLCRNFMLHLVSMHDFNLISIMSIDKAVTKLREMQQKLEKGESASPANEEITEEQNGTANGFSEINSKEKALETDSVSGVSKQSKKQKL
# Sequence of UniProt P31947 (P31947 whole entry, looked up): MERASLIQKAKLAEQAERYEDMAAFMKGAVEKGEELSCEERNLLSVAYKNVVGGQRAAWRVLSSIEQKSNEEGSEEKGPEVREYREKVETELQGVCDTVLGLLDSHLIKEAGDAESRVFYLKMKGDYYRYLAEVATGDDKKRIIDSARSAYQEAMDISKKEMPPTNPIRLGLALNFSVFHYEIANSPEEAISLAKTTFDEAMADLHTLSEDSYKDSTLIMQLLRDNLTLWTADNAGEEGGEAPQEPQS
# Sequence of UniProt O95793 (O95793 whole entry, looked up): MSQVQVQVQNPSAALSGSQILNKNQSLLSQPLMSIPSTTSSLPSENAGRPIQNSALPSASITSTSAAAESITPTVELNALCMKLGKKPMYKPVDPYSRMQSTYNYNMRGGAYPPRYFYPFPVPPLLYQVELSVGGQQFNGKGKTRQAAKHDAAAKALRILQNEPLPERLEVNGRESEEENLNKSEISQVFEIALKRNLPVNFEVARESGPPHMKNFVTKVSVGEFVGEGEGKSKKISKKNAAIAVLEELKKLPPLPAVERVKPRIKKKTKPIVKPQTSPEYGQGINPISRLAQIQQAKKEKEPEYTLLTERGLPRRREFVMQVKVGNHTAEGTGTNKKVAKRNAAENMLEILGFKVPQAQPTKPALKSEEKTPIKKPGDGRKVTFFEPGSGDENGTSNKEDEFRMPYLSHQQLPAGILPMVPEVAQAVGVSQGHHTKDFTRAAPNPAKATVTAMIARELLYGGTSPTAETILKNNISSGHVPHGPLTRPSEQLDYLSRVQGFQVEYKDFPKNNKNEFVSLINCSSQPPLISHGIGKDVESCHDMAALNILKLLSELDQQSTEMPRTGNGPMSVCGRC
# Sequence of UniProt P35711 (P35711 whole entry, looked up): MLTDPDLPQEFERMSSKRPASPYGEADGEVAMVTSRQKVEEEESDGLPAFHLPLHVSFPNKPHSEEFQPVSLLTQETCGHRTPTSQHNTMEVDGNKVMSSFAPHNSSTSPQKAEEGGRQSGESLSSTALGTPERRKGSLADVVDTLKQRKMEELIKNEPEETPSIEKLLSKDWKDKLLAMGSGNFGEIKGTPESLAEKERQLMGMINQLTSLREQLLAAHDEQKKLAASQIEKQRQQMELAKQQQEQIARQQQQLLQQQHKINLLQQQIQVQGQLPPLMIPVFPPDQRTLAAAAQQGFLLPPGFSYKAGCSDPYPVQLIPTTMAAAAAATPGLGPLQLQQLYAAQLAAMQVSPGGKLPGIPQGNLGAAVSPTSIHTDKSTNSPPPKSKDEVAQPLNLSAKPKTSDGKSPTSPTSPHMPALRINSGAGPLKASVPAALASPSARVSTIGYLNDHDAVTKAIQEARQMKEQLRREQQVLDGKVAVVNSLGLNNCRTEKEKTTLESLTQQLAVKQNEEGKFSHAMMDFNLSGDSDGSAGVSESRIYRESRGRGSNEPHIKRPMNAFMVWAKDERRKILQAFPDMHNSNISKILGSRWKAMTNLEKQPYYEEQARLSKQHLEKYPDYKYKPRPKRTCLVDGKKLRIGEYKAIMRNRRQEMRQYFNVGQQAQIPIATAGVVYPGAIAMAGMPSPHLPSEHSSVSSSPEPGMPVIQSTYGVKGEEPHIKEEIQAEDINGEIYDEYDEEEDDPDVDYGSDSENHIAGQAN
# Sequence of UniProt Q8WUM9 (Q8WUM9 whole entry, looked up): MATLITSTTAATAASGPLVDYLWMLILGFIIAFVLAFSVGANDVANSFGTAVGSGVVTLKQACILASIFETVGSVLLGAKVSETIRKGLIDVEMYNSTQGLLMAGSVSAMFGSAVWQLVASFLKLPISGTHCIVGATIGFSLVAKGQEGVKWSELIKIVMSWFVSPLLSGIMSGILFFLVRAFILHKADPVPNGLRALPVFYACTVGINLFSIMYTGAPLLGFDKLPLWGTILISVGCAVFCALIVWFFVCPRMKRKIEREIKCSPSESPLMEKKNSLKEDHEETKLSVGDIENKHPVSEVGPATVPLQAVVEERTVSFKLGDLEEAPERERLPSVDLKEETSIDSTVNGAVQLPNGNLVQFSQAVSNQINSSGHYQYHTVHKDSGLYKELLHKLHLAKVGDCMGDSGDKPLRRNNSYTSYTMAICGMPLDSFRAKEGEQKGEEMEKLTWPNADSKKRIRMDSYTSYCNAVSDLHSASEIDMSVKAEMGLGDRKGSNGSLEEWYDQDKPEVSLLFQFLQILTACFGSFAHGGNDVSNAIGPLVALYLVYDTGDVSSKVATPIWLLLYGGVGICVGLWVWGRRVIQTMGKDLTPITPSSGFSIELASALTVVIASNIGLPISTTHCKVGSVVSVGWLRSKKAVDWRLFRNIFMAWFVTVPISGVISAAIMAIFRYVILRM
Target,log2 fold change (vemurafenib),log2 fold change [1],log2 fold change (barasertib),log2 fold change [2],log2 fold change (volasertib),log2 fold change [3],log2 fold change [4],log2 fold change [5],log2 fold change (saracatinib),log2 fold change (sotrastaurin)
SNRPD2 (UniProt P62316),-0.008,-0.019,0.001,0.058,0.033,0.018,-0.083,0.051,-0.021,0.011
SFN (UniProt P31947),-0.038,0.003,-0.025,0.006,0.029,0.023,0.521 (active),-0.084,-0.003,-0.01
SMAD9 (UniProt O15198),-0.045,-0.003,0.032,-0.011,0.024,0.111,0.021,0.048,0.08,0.007
SMARCAD1 isoform 2 (UniProt Q9H4L7),0.014,0.034,0.021,-0.039,-0.048,0.017,-0.005,-0.057,0.008,0.002
SNRNP40 (UniProt Q96DI7),-0.032,0.019,-0.06,-0.001,-0.024,-0.033,-0.115,0.058,0.01,-0.013
SRRT (UniProt Q9BXP5),0.012,0.012,-0.008,-0.039,-0.08,0.042,0.061,-0.1,-0.016,0.02
SF3B6 (UniProt Q9Y3B4),-0.006,-0.003,-0.026,0.027,0.014,-0.003,0.061,-0.013,0.028,0.018
SUZ12 (UniProt Q15022),0.012,0.022,-0.012,0.024,-0.001,0.012,-0.026,-0.002,-0.019,0
STAU1 (UniProt O95793),0.027,0.003,0.01,0,-0.013,0.069,0.25,-0.103,0.004,-0.039
SPNS1 (UniProt Q9H2V7),0,0.036,-0.004,0.154,-0.004,-0.097,-0.014,0.064,-0.006,0.02
SPAG5 (UniProt Q96R06),-0.007,0.04,0.025,-0.016,-0.004,-0.01,-0.004,-0.174,0.004,0.009
SLC30A9 (UniProt Q6PML9),-0.005,0.024,0.015,0.07,0.018,0.056,-0.534 (active),0.079,0.034,-0.056
SHKBP1 (UniProt Q8TBC3),0.079,-0.017,0.03,-0.038,0.033,-0.058,-0.093,0.103,0.013,0.017
SOX5 (UniProt P35711),0.141,0.175,0.048,0.176,-0.034,0.049,-0.043,-0.043,0.076,-0.131
SLC20A1 (UniProt Q8WUM9),0.099,-0.004,0.009,0.416 (active),-0.028,-0.061,0.153,-0.013,0.063,-0.006
